Data taken from PubChem BioAssay (Tox21).
Results filed as inconclusive are left out. Active and inactive are the calls of the source. Unless noted, calls follow the shape of the dose curve; as a rule, active = well fitted curve in the direction sought with a large enough effect in the repeat runs; inconclusive = weak or mixed curves; inactive = no such curve, though single readings can be large; an effect the other way counts as inactive or inconclusive.

Legend:
[1] = qHTS assay to identify small molecule antagonists of the estrogen related receptor (ERR) signaling pathway from Tox21 library - cell viability counter screen (AID 1224834); also: nearly all actives have a fitted effect of over 30% in size
In short: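 Counter screen run in ERR cells (2,000 cells/well): cells pre-incubated 6 h, then treated with compounds for 17.5 h at 37 C. Fluorescence was read 30 min after CellTiter-Fluor addition.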

[2] = target: Luciferin 4-monooxygenase (Photinus pyralis) (UniProt P08659); experiment: qHTS assay to identify small molecule inhibitors of firefly luciferase (AID 1224835); also: series mostly up to about 120 µM; nearly all actives have a fitted effect of over 25% in size
In short: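 Quantitative HTS format; KM concentrations of both substrates. Purified P. pyralis FLuc activity quantified from luminescence images.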

[3] = qHTS assay to identify small molecule agonists of the constitutive androstane receptor (CAR) signaling pathway - cell viability counter screen (AID 1224836); also: series mostly up to about 92 µM; nearly all actives have a fitted effect of over 45% in size
In short: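 HepG2-CYP2B6-hCAR, 2500 cells/well, 4 h pre-incubation; cpd 15 conc + PK11195 0.75 uM final; 23 h, 37 C/5% CO2; CellTiter-Fluor, fluorescence.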

[4] = qHTS assay to identify small molecule antagonists of the constitutive androstane receptor (CAR) signaling pathway - cell viability counter screen (AID 1224837); also: series mostly up to about 92 µM; nearly all actives have a fitted effect of over 45% in size
In short: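 CITCO at 50 nM final was added alongside compounds (15 concentrations) to double-stable hCAR/CYP2B6-2.2kb HepG2 cells. Following 23 hr at 37 C, cell viability was quantified by CellTiter-Fluor fluorescence intensity.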

[5] = qHTS assay to identify small molecule antagonists of the estrogen related receptor signaling pathway with the pleiotropic PPARgamma coactivator (PGC) from Tox21 10K library - cell viability counter screen (AID 1224840; active = well fitted cell-killing curve with a large enough effect in the repeat runs, not every such curve was filed as active; also: nearly all actives have a fitted effect of over 40% in size)
In short: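 Readout: fluorescence intensity from CellTiter-Fluor after 30 min at 37 C/5% CO2. Preceded by 17.5 h treatment of PGC/ERR cells with DMSO-dissolved compounds, added 6 h post-seeding.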

[6] = qHTS assay to identify small molecule antagonists of the estrogen related receptor signaling pathway with the pleiotropic PPARgamma coactivator (PGC) from Tox21 10K library (AID 1224841; call rule not given here; also: series mostly up to about 92 µM; actives are mostly falling curves and most rising ones were filed inactive; nearly all actives have a fitted effect of over 50% in size)
In short: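 One-Glo luminescence, measured after half an hour at room temperature, quantified reporter output of PGC/ERR cells. These had been plated at 2,000 per well, incubated 6 h, dosed with compounds in DMSO, then kept 18 h at 37 C.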

[7] = qHTS assay to identify small molecule agonists of the estrogen related receptor signaling pathway with the pleiotropic PPARgamma coactivator (PGC) from Tox21 10K library (AID 1224842); also: nearly all actives have a fitted effect of over 15% in size
In short: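 PGC/ERR reporter cells (NTP line) were seeded 2,000 per well, rested 6 h at 37 C/5% CO2, then pin-dosed with compounds in DMSO for 18 h at 37 C; luciferase read by One-Glo luminescence after 30 min at room temperature.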

[8] = target: Nuclear receptor subfamily 1 group I member 3 (Homo sapiens) (UniProt Q14994); experiment: qHTS assay to identify small molecule agonists of the constitutive androstane receptor (CAR) signaling pathway (AID 1224839);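 also: HepG2 cells stably carrying human CAR and a CYP2B6 luciferase reporter; series mostly up to about 92 µM; nearly all actives have a fitted effect of over 15% in size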
In short: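 HepG2-CYP2B6-hCAR cells, 2500/well, 4 h pre-incubation; compounds 15 conc.; PK11195 0.75 uM final; 24 h, 37 C/5% CO2; ONE-Glo luciferase read.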
% is scaled to controls: 0 for no effect and ±100 for the full control effect.

Luciferin 4-monooxygenase (Photinus pyralis), sequence (P08659 whole entry, looked up): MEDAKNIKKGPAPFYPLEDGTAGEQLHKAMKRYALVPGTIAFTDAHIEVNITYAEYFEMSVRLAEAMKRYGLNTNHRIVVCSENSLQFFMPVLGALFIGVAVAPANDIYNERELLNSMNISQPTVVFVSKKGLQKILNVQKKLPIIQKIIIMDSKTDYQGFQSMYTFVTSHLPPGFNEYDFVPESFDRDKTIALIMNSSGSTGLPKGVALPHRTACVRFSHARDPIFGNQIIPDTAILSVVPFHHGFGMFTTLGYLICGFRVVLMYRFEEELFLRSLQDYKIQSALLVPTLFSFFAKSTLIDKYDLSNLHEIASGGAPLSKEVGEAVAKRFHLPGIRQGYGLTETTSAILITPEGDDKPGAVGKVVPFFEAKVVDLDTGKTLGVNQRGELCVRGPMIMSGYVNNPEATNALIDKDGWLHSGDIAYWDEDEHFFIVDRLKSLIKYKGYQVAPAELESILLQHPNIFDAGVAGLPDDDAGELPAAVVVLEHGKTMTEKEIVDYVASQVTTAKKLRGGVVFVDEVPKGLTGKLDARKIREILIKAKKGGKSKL
Nuclear receptor subfamily 1 group I member 3 (Homo sapiens), sequence (Q14994 whole entry, looked up): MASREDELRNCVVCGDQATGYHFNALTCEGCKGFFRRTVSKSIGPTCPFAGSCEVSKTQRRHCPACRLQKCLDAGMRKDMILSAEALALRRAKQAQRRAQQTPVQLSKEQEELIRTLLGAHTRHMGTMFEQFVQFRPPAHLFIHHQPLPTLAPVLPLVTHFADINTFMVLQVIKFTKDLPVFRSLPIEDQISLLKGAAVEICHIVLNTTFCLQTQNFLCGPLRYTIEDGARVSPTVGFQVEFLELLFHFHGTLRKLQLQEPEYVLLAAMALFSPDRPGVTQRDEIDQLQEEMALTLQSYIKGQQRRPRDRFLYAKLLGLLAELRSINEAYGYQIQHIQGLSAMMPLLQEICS

O=C(O)c1ccccc1-c1ccc(C(F)(F)F)cc1
inactive: Potency [1] | Potency [2] | outcome [3] | outcome [4] | outcome [5]

N[C@@H](CS)C(=O)O
inactive: Potency [1] | Potency [2] | outcome [3] | outcome [4] | outcome [5]

CCC(=O)c1cccc(Cl)c1
inactive: Potency [1] | Potency [2] | outcome [3] | outcome [4] | outcome [5]

O=C(O)c1ccc[n+]([O-])c1
inactive: Potency [1] | Potency [2] | outcome [3] | outcome [4] | outcome [5]

CC1(C)SC(C)(C)SC(C)(C)S1
inactive: Potency [1] | Potency [2] | outcome [3] | outcome [4] | outcome [5] | Potency [6] | Potency [7]

Nc1cc(C(Cl)=C(Cl)Cl)c(S(N)(=O)=O)cc1S(N)(=O)=O
inactive: Potency [1] | Potency [2] | outcome [3] | outcome [4] | outcome [5]

Cc1cc(C)cc(OCC2CNC(=O)O2)c1 (stereo not given)
inactive: Potency [1] | Potency [2] | outcome [3] | outcome [4] | outcome [5]

CC(C)(C)CC(C)(C)N
inactive: Potency [1] | Potency [2] | outcome [3] | outcome [4] | outcome [5]

COc1cc(C(=O)N2CCOCC2)cc(OC)c1OC
inactive: Potency [1] | Potency [2] | outcome [3] | outcome [4] | outcome [5]

Nc1cc(N)cc(C(=O)O)c1
inactive: Potency [1] | Potency [2] | outcome [3] | outcome [4] | outcome [5]

C=CCSCC1Nc2cc(Cl)c(S(N)(=O)=O)cc2S(=O)(=O)N1 (stereo not given)
inactive: Potency [1] | Potency [2] | outcome [3] | outcome [4] | Potency [8] | outcome [5]

C=CCOc1nc(OCC=C)nc(OCC=C)n1
inactive: Potency [1] | Potency [2] | outcome [3] | outcome [4] | outcome [5]

Nc1ncnc2c1ncn2Cc1c(F)cccc1Cl
inactive: Potency [1] | Potency [2] | outcome [3] | outcome [4] | outcome [5] | Potency [6] | Potency [7]

CC(=O)CCc1ccc(O)cc1
inactive: Potency [1] | Potency [2] | outcome [3] | outcome [4] | outcome [5]

NC(=O)c1c(Cl)cccc1Cl
inactive: Potency [1] | Potency [2] | outcome [3] | outcome [4] | Potency [8] | outcome [5] | Potency [6] | Potency [7]

C=C(C)C(=O)NCCCN(C)C
inactive: Potency [1] | Potency [2] | outcome [3] | outcome [4] | outcome [5]

NS(=O)(=O)c1cc(C2(O)NC(=O)c3ccccc32)ccc1Cl (stereo not given)
inactive: Potency [1] | Potency [2] | outcome [3] | outcome [4] | outcome [5]

O=C(CCOCCOCCOCCOCCC(=O)Nc1c(I)cc(I)c(C(=O)O)c1I)Nc1c(I)cc(I)c(C(=O)O)c1I
inactive: Potency [1] | Potency [2] | outcome [3] | outcome [4] | outcome [5]

CSc1ccc(C=O)cc1
inactive: Potency [1] | Potency [2] | outcome [3] | outcome [4] | outcome [5]

O=C(O)C1CCC1
inactive: Potency [1] | Potency [2] | outcome [3] | outcome [4] | outcome [5]

CC/C=C\CCCCO
inactive: Potency [1] | Potency [2] | outcome [3] | outcome [4] | outcome [5]

NC(N)=NS(=O)(=O)c1ccc(N)cc1
inactive: Potency [1] | Potency [2] | outcome [3] | outcome [4] | outcome [5]

CC(C)=CCC/C(C)=C/C(=O)O
inactive: Potency [1] | Potency [2] | outcome [3] | outcome [4] | outcome [5]

Oc1cc(O)c2c(c1)O[C@H](c1ccc(O)c(O)c1)[C@H](O)C2
inactive: Potency [1] | Potency [2] | outcome [3] | outcome [4] | outcome [5]

C=CC(=O)OCCCCCC
inactive: Potency [1] | Potency [2] | outcome [3] | outcome [4] | outcome [5]

C=C(C)C(=O)OCCCCCCCCCCCCCCCCCC
inactive: viability change, negative = cytotoxic [1] -0.607% [at 19 µM] | activity change, negative = inhibition [2] -0.803% [at 23.6 µM] | viability change, negative = cytotoxic [3] 1.14% [at 19 µM] | activity change, negative = cytotoxicity [4] 4.26% [at 19 µM] | viability change, negative = cytotoxic [5] 1.61% [at 19 µM]

OCCN1C[C@H](O)[C@@H](O)[C@H](O)[C@H]1CO
inactive: Potency [1] | Potency [2] | outcome [3] | outcome [4] | outcome [5]

CC(C)[C@H](N)C(=O)OCCOCn1cnc2c(=O)[nH]c(N)nc21
inactive: Potency [1] | Potency [2] | outcome [3] | outcome [4] | outcome [5]

Cc1cc(C)c(NC(=O)CN(CC(=O)O)CC(=O)O)c(C)c1Br
inactive: Potency [1] | Potency [2] | outcome [3] | outcome [4] | Potency [8] | outcome [5]

Nc1nc(F)nc2c1ncn2[C@@H]1O[C@H](CO)[C@@H](O)[C@@H]1O
inactive: Potency [1] | Potency [2] | outcome [3] | outcome [4] | Potency [8] | outcome [5]
